According to PubChem BioAssay (NCI):
About 83,000 compounds went through this panel and 20% of them were active in at least one assay; those are over-represented in the sample as a whole.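 Activity criterion: percent growth below 10, measured after cells in 96-well plates were exposed to a single compound concentration for 48 hours.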 The source made the active and inactive calls.

What was measured:
Assay in all cases: NCI-60 one-dose screen, 48 h (100 = growth as untreated, 0 = no growth, -100 = all killed)
Conditions in all cases: 10 µM unless noted
[1] = test system: HCT-15 colon
[2] = test system: HT29 colon
[3] = test system: SNB-19 CNS
[4] = test system: U251 CNS
[5] = test system: PC-3 prostate
[6] = test system: UACC-62 melanoma
[7] = test system: LOX IMVI melanoma
[8] = test system: SK-MEL-28 melanoma
[9] = test system: SK-MEL-2 melanoma
[10] = test system: EKVX NSCLC
[11] = test system: SN12C renal
[12] = test system: UO-31 renal
[13] = test system: TK-10 renal
[14] = test system: ACHN renal
[15] = test system: CAKI-1 renal
[16] = test system: A498 renal
[17] = test system: CCRF-CEM leukemia
[18] = test system: MOLT-4 leukemia
[19] = test system: SK-MEL-5 melanoma

Measured: growth

Cc1ccc(N2CCN(C(C)C(N)=O)CC2)cc1 (configuration not stated)
inactive: [1] 115% | [2] 118% | [3] 101% | [4] 107% | [5] 105% | [6] 91.4% | [7] 107% | [8] 119% | [9] 134% | [10] 118% | [11] 92.8% | [12] 82.2% | [13] 114% | [14] 106% | [15] 107% | [16] 115% | [17] 98.2% | [18] 117%

CN1CCN(CCCOc2ccc3nc(Nc4ccc(Cl)c(C(F)(F)F)c4)ccc3c2)CC1
inactive: [3] 66% | [4] 23.3% | [5] 40.6% | [19] 76.9% | [9] 89.9% | [10] 71.8% | [11] 63.9% | [12] 69.6% | [13] 75.9% | [14] 55.9% | [15] 83.8% | [16] 101% | [18] 19.1%
active: [1] 2.44% | [2] -37.5% | [7] -83.7%

O=C1c2c(c3c4ccccc4n(CCCCCCBr)c3c3[nH]c4ccccc4c23)C(=O)N1O
active: [1] 7.75% | [2] -19.7% | [5] 4.24% | [19] -69.5% | [7] -70.2% | [9] -19.4% | [11] 8.36% | [12] 0.628% | [14] 4.33% | [15] -23.7% | [16] -9.63% | [17] 3.53% | [18] 0.344%
inactive: [3] 24.2% | [4] 10.9% | [10] 19.8% | [13] 18.1%

COc1ccc(Nc2nn3c(-c4ccccc4)cc(-c4ccccc4)nc3c2C(N)=O)c(OC)c1
inactive: [1] 70.5% | [2] 41.9% | [3] 58.2% | [4] 18.6% | [5] 44.6% | [6] 40.7% | [7] 54.6% | [8] 71% | [9] 70.1% | [10] 67.7% | [11] 46.4% | [12] 86.9% | [13] 29.7% | [14] 67% | [15] 77.4% | [16] 70.5% | [17] 73.2% | [18] 72.3%

c1ccc(-c2nc(N3CCNCC3)c3nc(-c4ccccc4)oc3n2)cc1
active: [1] -81.3% | [2] -86.6% | [3] 5.98% | [4] -93.5% | [5] -62.3% | [6] -92.8% | [11] -92.2% | [12] -91.6% | [13] -85.3% | [14] -99.2% | [15] -85.3% | [18] -34.6%
inactive: [19] 36.2% | [9] 93.3% | [10] 74.3% | [16] 80.6%

COC(=O)C(Sc1ccc(Cl)cc1)C1SC(=S)N(Cc2ccccc2)C1=O (configuration not stated)
inactive: [1] 73.9% | [2] 111% | [3] 92.6% | [4] 90.3% | [5] 97.4% | [19] 101% | [6] 99.1% | [8] 109% | [9] 96.3% | [11] 82.3% | [12] 60.2% | [13] 115% | [14] 97.6% | [15] 100% | [16] 102% | [17] 20.5% | [18] 62.1%

CN1C(=O)N(C)C2C1NN=c1s/c(=C\C=C\c3ccccc3)c(=O)n12 (configuration not stated)
inactive: [1] 32.4% | [2] 20.7% | [3] 57.9% | [4] 63.7% | [5] 40.9% | [6] 43.6% | [7] 46.4% | [8] 68.4% | [9] 61.6% | [10] 69.9% | [11] 83.5% | [12] 70.3% | [13] 80% | [14] 63.8% | [15] 46.1% | [17] 53.8% | [18] 65.2%

C=CCn1c2ccccc2c2c3c(c4c5ccccc5n(CC=C)c4c21)C(=O)N(O)C3=O
inactive: [1] 35.5% | [2] 19.2% | [3] 36.1% | [4] 11.5% | [5] 21.8% | [9] 70.4% | [10] 66% | [13] 50.8% | [16] 23.7% | [17] 10.2%
active: [19] -48.5% | [7] -81.2% | [11] 9.32% | [12] -47% | [14] -33.6% | [15] -70.6% | [18] -10.4%

Cn1cc(-c2cnc3ccc(NC(=O)Nc4ccc(F)c(Br)c4)cc3n2)cn1
inactive: [1] 19.3% | [2] 40% | [3] 57.7% | [4] 44.9% | [8] 50.1% | [10] 29.7% | [11] 46.1% | [12] 16.9% | [13] 52% | [14] 20.2% | [15] 12.8% | [16] 16.5%
active: [5] 0.663% | [6] -41.2% | [7] 4.06% | [9] -3.42% | [17] 4.33% | [18] -21.2%

O=c1[nH]c2ccc(Br)cc2c2c1C(c1ccc(Cl)cc1)c1c(ncn3nc(-c4ccco4)nc13)O2 (configuration not stated)
inactive: [1] 64.9% | [2] 73% | [3] 75.8% | [4] 80.8% | [5] 72.1% | [6] 59.8% | [7] 76.7% | [8] 91.1% | [9] 89.1% | [10] 48.8% | [11] 74.3% | [12] 35% | [13] 110% | [14] 65.4% | [15] 46.3% | [16] 59.6% | [17] 73.9% | [18] 88.1%

CCCCOc1ccc(/C=C2/SC(N3CCCC3)=NC2=O)cc1
inactive: [1] 97.2% | [2] 94.6% | [3] 92.8% | [4] 84.6% | [5] 88.7% | [19] 95.2% | [6] 87.4% | [8] 101% | [9] 105% | [10] 94.5% | [11] 87.3% | [13] 103% | [14] 103% | [15] 96.8% | [16] 91.3% | [17] 84.3% | [18] 95.6%

CCC1=CCC[C@@]2(C)CCC[C@@]3(C)CCCC(C)(C)[C@]1([O-])[O+]32
inactive: [1] 108% | [2] 102% | [3] 102% | [4] 103% | [5] 96.5% | [19] 101% | [6] 103% | [8] 96.8% | [9] 110% | [11] 106% | [12] 100% | [13] 109% | [14] 105% | [15] 94.7% | [16] 83.3% | [17] 127% | [18] 104%

Cc1ccc(-c2cc3nc(C(Cl)Cl)nc(-c4cccnc4)n3n2)cc1
inactive: [3] 23.4% | [19] 44.8% | [6] 33.3% | [8] 53.2% | [9] 77.8% | [11] 55.1% | [12] 35.9% | [16] 37.3% | [18] 27.8%
active: [1] -23.4% | [2] -27% | [4] -15.3% | [5] -4% | [10] -2.59% | [14] 1.65% | [15] 2.71%

O=C(c1ccccc1)c1c(/C=C/c2ccccc2)c2ccccc2[nH]c1=O
inactive: [1] 101% | [2] 106% | [3] 79.4% | [4] 90.5% | [5] 89.5% | [6] 70.3% | [7] 105% | [8] 113% | [9] 92.6% | [10] 98.2% | [11] 92.7% | [12] 73.6% | [13] 97.8% | [14] 93.5% | [15] 91.8% | [16] 97.6% | [17] 87.6% | [18] 84.1%

O=C(NS(=O)(=O)c1ccccc1)n1cc(-c2ccncc2)c(-c2ccc(Cl)c(O)c2)n1
inactive: [1] 103% | [2] 100% | [3] 111% | [4] 110% | [5] 93.4% | [6] 59% | [7] 79.9% | [8] 63% | [9] 64% | [10] 104% | [11] 97.4% | [12] 112% | [13] 101% | [14] 86.8% | [15] 99% | [16] 106% | [17] 89.8% | [18] 82.7%

CCN(CC)c1ccc(/C=C2\Oc3ccc(O)c(I)c3C2=O)cc1
inactive: [1] 37% | [2] 72.4% | [3] 49.7% | [4] 49.1% | [5] 52.8% | [6] 49.8% | [7] 34.2% | [8] 74.3% | [9] 62.3% | [10] 73.3% | [11] 76.9% | [12] 46.3% | [13] 74.2% | [14] 54.9% | [15] 68.4% | [17] 13.3% | [18] 16.4%

CSc1nc2c(c(=O)[nH]1)C(c1ccc(C)cc1)C=C(C(=O)O)N2 (configuration not stated)
inactive: [1] 105% | [2] 118% | [3] 133% | [4] 109% | [5] 109% | [19] 102% | [6] 129% | [8] 99.9% | [9] 120% | [11] 120% | [12] 88.1% | [13] 118% | [14] 106% | [15] 88.6% | [16] 93.1% | [18] 119%

COc1cc(/C=C/C(=O)/C=C/c2cc(OC)c3c(c2)OCO3)cc2c1OCO2
inactive: [1] 69.1% | [3] 80.3% | [4] 45.1% | [5] 83.7% | [19] 80.9% | [6] 75.1% | [8] 119% | [10] 95.9% | [11] 85.4% | [12] 88.1% | [13] 136% | [14] 102% | [15] 92.6% | [16] 117% | [18] 91.2%
active: [2] 6.92%
